Reference: PubChem BioAssay (NCI)
The panel holds about 79,000 compounds, 15% with a hit somewhere; the sample as a whole holds those more often. Calls of active or inactive are those of the source. No stated cut-off is given here; in the data, active means growth inhibition above about 70%; inactive means the rest.

Experiments:
[1] = NCI Yeast Anticancer Drug Screen. Data for the rad50 strain (AID 155);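 further: 0% = growth of vehicle-only cultures of the same strain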; details: S. cerevisiae rad50 strain growth inhibition; at 50.0 µM; stronger effect = higher value
Procedure, shortened: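 Inhibition values express reduced yeast growth in compound-treated cultures relative to vehicle-treated controls.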

[2] = NCI Yeast Anticancer Drug Screen. Data for the mec2-1 strain (AID 157); details: S. cerevisiae mec2-1 strain, at 50.0 µM, stronger effect = higher value
Procedure, shortened: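 Yeast mec2-1 mutant treated with compound. Readout: growth inhibition vs vehicle controls.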

[3] = NCI Yeast Anticancer Drug Screen. Data for the sgs1 mgt1 strain (AID 161);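 further: 0% = growth of cultures given vehicle only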; details: S. cerevisiae sgs1 mgt1 strain, at 50.0 µM, stronger effect = higher value
Procedure, shortened: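 Read-out: growth inhibition vs vehicle controls. Cells: mutant yeast strain deficient in DNA damage repair.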

[4] = NCI Yeast Anticancer Drug Screen. Data for the cln2 rad14 strain (AID 165);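 further: 0% = growth equal to vehicle treated cultures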; details: S. cerevisiae cln2 rad14 strain, at 50.0 µM, stronger effect = higher value
Procedure, shortened: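 cln2 rad14 yeast strain; compound exposure; growth inhibition read vs vehicle controls.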

[5] = NCI Yeast Anticancer Drug Screen. Data for the bub3 strain (AID 167); details: S. cerevisiae bub3 mutant strain, at 50.0 µM, stronger effect = higher value
Procedure, shortened: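 Steps: expose the mutant yeast strain to compound; grow alongside vehicle-treated cultures; measure growth; express inhibition against the vehicle cultures.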

[6] = NCI Yeast Anticancer Drug Screen. Data for the mlh1 rad18 strain (AID 175); details: S. cerevisiae mlh1 rad18 strain growth inhibition; at 50.0 µM; stronger effect = higher value
Procedure, shortened: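 Yeast w/ defined DNA-repair lesions; compound exposure; growth vs vehicle controls → % inhibition.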

Measured: growth inhibition

O=C(COc1ccccc1Cl)Nc1ccc[n+](Cc2ccc(S(=O)(=O)F)cc2)c1
inactive: [1] -20.9% | [2] -21.2% | [3] 2.9% | [4] -42.2% | [5] -3.15% | [6] -0.7%

c1ccc2c(C3N4CCCN3CC4)c[nH]c2c1 (stereo unspecified)
inactive: [1] -0.2% | [2] -15.7% | [3] 8.7% | [4] 9.3% | [5] -4.2% | [6] 6.05%

Cc1nc2ccccc2c(=O)n1-c1ccccc1
inactive: [1] -13.6% | [2] -15.9% | [3] 0% | [4] 15.9% | [5] 10.9% | [6] -3.8%

CCCCCCCC(=O)O.[Ni]
inactive: [1] -15.1% | [2] -0.6% | [3] -2.3% | [4] 8.45% | [5] -18.4% | [6] -18.5%

CCOC(=O)C(C[Si](C)(C)C)P(=O)(OCC)OCC (stereo unspecified)
inactive: [1] -24.6% | [2] -21.9% | [3] -58.4% | [4] -28.6% | [5] -26.7% | [6] -33%

CN(C)c1ccc(N=Nc2ccc([As](=O)(O)O)cc2)cc1
inactive: [1] -23.1% | [2] -10.6% | [3] -11.8% | [4] -35.1% | [5] -5.15% | [6] -0.4%

N#CCCCCN=[N+]=[N-]
inactive: [1] -4% | [2] 27.1% | [3] -12.6% | [4] 3.25% | [5] 20.4% | [6] -8.35%

O=C(NCCN1CCOCC1)c1cc(N(CCCl)CCCl)c([N+](=O)[O-])cc1[N+](=O)[O-]
inactive: [1] 15.8% | [2] 7.45% | [3] 16.6% | [4] 23.6% | [5] 33.1% | [6] 27.9%

C/C=C1/C[C@@H](C)[C@@](C)(O)C(=O)OCC2=CC[N+]3([O-])CC[C@@H](OC1=O)[C@@H]23 (stereo partly specified)
inactive: [1] -0.9% | [2] -17.4% | [3] -3.4% | [4] 10.7% | [5] -15.9% | [6] -53.6%

CC1(C)C(=O)CC[C@@]2(C)C1=CC[C@@H]1[C@@H]2CC[C@@]2(C)[C@H]1CC[C@]2(C)O
inactive: [1] 5.75% | [2] -14.8% | [3] 11.6% | [4] -21% | [5] 3.8% | [6] 7.05%

C[C@]12CC[C@@H](OC(=O)N(CCCl)N=O)C[C@@H]1CC[C@@H]1[C@@H]2CC[C@]2(C)C(=O)CC[C@@H]12
inactive: [1] 1.55% | [2] -3.4% | [3] 26.5% | [4] -0.75% | [5] 13.2% | [6] 59.9%

CN1C2CCC1CC(O)(c1ccc(Cl)cc1)C2 (stereo unspecified)
inactive: [1] 26.1% | [2] 16.4% | [3] 16.6% | [4] 16.1% | [5] 30.4% | [6] 28.1%

CCOP(=O)(OCC)O/N=C(/c1ccccc1)C(C)C
inactive: [1] 25.4% | [2] 4.85% | [3] 19.9% | [4] 10.3% | [5] -0.1% | [6] 2.4%

Cc1c2ccccc2c(C)c2c1cc[n+]1ccccc21
inactive: [1] 14.1% | [2] -1.35% | [3] 15.2% | [4] 0.05% | [5] 1.05% | [6] 1.8%

N/C(=N\N=C\c1ccc(O)cc1O)N[N+](=O)[O-]
inactive: [1] 12.2% | [2] -0.85% | [3] -3.45% | [4] -41.7% | [5] 3.65% | [6] 4.1%

CC1=C(Cl)C=CP(=O)(Oc2ccccc2)C1 (stereo unspecified)
inactive: [1] 19.5% | [2] -14.4% | [3] -12.2% | [4] 29.2% | [5] -5.6% | [6] -8.15%

CCC(=O)[O][Sn]([CH3])([CH3])[O][Sn]([CH3])([CH3])[O]C(=O)CC
inactive: [1] -2.55% | [2] 18.1% | [3] -28.8% | [4] 11.8% | [5] -16.9% | [6] 3.25%

CC1(C)N=C(N)N=C(N)N1c1ccc(CCCCCCc2ccc(S(=O)(=O)F)cc2)cc1
active: [1] 99.5% | [2] 99% | [3] 99.5% | [4] 99% | [5] 99% | [6] 99.4%

O=[N+]([O-])C(CO)CCCC(CO)[N+](=O)[O-] (stereo unspecified)
inactive: [1] 11.7% | [2] -6% | [3] 5.65% | [4] -37.1% | [5] -20.4% | [6] 11.4%

O=[As](O)(O)c1cccc(Cl)c1
inactive: [1] 9.3% | [2] -0.25% | [3] -13.8% | [4] 1.85% | [5] 1.9% | [6] -0.9%

O=NN(CCCl)C(=O)O
inactive: [1] 5.55% | [2] -9.05% | [3] -5.25% | [4] -42.8% | [5] 10.9% | [6] 11.9%

COc1ccc2c(C3(O)CCNCC3)c[nH]c2c1
inactive: [1] 0.1% | [2] -1.3% | [3] -3.7% | [4] 2.75% | [5] -3.7% | [6] 3.8%

O[C@H](c1ccccc1)[C@@H](c1ccccc1)N1CCCCC1
inactive: [1] -9.85% | [2] -11.9% | [3] -3.65% | [4] -28% | [5] 41.9% | [6] -11.6%

O=c1[nH]cc(Cn2cccc3c(=O)ncnc2-3)c(=O)[nH]1
inactive: [1] 14.9% | [2] 5.05% | [3] -4.45% | [4] -43.5% | [5] -16.7% | [6] -5.7%

FC(F)(F)C(OP(OC(C(F)(F)F)C(F)(F)F)OC(C(F)(F)F)C(F)(F)F)C(F)(F)F
inactive: [1] 27.4% | [2] 8.95% | [3] 2.6% | [4] 1.55% | [5] -4.9% | [6] 28.1%

O=c1ccc(=O)[nH][nH]1.[Zn+2]
inactive: [1] -18.2% | [2] 5.1% | [3] -4.8% | [4] -7.2% | [5] -4% | [6] -22.1%

NCCn1ccc2ccccc21
inactive: [1] 8.2% | [2] -21.2% | [3] 5.35% | [4] 7.35% | [5] -0.4% | [6] 18.2%

c1cc[n+]2c(c1)-c1cccc[n+]1CC2
inactive: [1] 65.8% | [2] 11% | [3] 52.7% | [4] 26% | [5] 19.3% | [6] 53.1%

CC(C)OP(=O)(OC(C)C)C(C)(C)O
inactive: [1] 2.8% | [2] 3.8% | [3] 12.9% | [4] 21.3% | [5] -1.35% | [6] -32.1%

CCCCCCP(=O)(O)O.[Zn+2]
inactive: [1] -33.9% | [2] -21.8% | [3] -9.65% | [4] -9.9% | [5] -35.1% | [6] -8.75%

CCN(CC)CCn1ccc2ccccc21
inactive: [1] -11.4% | [2] -18.4% | [3] -9.85% | [4] 17.3% | [5] -27.1% | [6] -5.95%

O=C(O)CP(=S)(S)c1ccccc1 (stereo unspecified)
inactive: [1] -28.5% | [2] -32.9% | [3] -26.4% | [4] 2.4% | [5] -27.8% | [6] -39.5%

CCCCOC(=O)c1ccccc1C(=O)O.[Mn]
inactive: [1] -38.7% | [2] -11.8% | [3] -6.15% | [4] -12.6% | [5] -29.6% | [6] -3.3%

CC(Br)C(=O)C(CCN(C)C)(c1ccccc1)c1ccccc1 (stereo unspecified)
inactive: [1] 17.6% | [2] -0.05% | [3] 7.95% | [4] -6.4% | [5] 21.8% | [6] 17.1%

CCc1cc(C)cc2[n+]1CC=C2C
inactive: [1] 6.45% | [2] 5.1% | [3] 6.85% | [4] 21.7% | [5] -0.7% | [6] 14.5%

CC(=O)Cc1c[nH]c2ccccc12
inactive: [1] -25.2% | [2] -41.3% | [3] -9.35% | [4] -1.5% | [5] -28.2% | [6] -25.2%

COc1ccccc1[As](=O)(O)c1ccccc1
inactive: [1] -6.45% | [2] -0.85% | [3] -1.45% | [4] -47.6% | [5] -11% | [6] 5.25%

O.O=[N+]([O-])O.[NH2-].[NH2-].[Pt+2]
inactive: [1] 22.9% | [2] 20.4% | [3] 8.6% | [4] 15.2% | [5] 4.55% | [6] 31.4%

COc1ccccc1CN1CCN(Cc2ccccc2OC)C1c1ccc(N(CCCl)CCCl)cc1
inactive: [1] -9.8% | [2] -9.05% | [3] -14.7% | [4] -32.5% | [5] -1.9% | [6] -4.1%

O=C1NC(=O)C(=Cc2ccco2)C(=O)N1
inactive: [1] -4.4% | [2] -26.4% | [3] -7.85% | [4] 5.65% | [5] -31.6% | [6] -3.3%

CN(C)c1ccc(/C=C/C=C\C2=CC(=C\C=C/C=C3C=CC(=[N+](C)C)C=C3)/Sc3ccccc32)cc1
inactive: [1] -36.4% | [2] -45.9% | [3] -63.7% | [4] -29.6% | [5] -27.4% | [6] -55.3%
